Assay results reported in ChEMBL document CHEMBL2218924, “A broad activity screen in support of a chemogenomic map for kinase signalling research and drug discovery” (Biochem J, 2013).

How the values were obtained:
[1] = biological target: T1, Serine/threonine-protein kinase TBK1 (Homo sapiens) (UniProt Q9UHD2); conditions: at 10 µM
T1 sequence (whole entry): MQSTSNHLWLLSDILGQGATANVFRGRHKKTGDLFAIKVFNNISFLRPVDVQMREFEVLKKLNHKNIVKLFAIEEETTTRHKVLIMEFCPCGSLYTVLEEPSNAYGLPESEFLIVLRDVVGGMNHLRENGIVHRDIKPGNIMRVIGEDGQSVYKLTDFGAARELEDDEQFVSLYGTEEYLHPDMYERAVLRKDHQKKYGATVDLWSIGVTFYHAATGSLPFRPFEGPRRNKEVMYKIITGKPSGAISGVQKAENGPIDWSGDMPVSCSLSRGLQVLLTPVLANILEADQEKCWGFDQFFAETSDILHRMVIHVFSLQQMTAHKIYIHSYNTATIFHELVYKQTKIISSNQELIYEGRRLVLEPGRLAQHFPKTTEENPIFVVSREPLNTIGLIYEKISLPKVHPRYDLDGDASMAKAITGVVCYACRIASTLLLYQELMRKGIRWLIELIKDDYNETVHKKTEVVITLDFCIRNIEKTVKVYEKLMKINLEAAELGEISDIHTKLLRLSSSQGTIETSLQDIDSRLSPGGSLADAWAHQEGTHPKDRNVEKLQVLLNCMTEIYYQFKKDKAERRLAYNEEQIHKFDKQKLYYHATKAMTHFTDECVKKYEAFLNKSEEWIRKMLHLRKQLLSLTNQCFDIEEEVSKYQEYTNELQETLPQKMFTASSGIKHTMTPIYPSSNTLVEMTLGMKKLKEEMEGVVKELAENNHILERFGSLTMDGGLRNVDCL

[2] = biological target: T2, TGF-beta receptor type-1 (Homo sapiens) (UniProt P36897); conditions: at 1 µM
T2 sequence (whole entry): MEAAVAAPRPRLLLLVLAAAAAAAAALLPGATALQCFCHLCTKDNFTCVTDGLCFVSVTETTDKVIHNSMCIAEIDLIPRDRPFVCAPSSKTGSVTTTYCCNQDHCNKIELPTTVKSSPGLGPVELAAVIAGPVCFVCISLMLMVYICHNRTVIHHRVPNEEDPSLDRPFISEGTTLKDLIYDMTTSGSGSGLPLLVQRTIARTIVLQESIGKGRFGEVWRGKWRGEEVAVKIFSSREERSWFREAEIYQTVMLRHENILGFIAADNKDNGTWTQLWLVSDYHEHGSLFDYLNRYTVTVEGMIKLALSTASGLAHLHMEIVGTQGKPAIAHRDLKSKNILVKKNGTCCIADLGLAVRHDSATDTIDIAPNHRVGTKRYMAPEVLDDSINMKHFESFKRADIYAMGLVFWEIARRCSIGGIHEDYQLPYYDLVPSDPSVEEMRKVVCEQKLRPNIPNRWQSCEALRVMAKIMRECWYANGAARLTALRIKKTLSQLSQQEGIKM

[3] = biological target: T2, TGF-beta receptor type-1 (Homo sapiens); conditions: at 10 µM
[4] = biological target: Insulin-like growth factor 1 receptor (Homo sapiens) (UniProt P08069); conditions: at 1 µM
Chain of Insulin-like growth factor 1 receptor (Homo sapiens) (P08069 31-736 limits assumed): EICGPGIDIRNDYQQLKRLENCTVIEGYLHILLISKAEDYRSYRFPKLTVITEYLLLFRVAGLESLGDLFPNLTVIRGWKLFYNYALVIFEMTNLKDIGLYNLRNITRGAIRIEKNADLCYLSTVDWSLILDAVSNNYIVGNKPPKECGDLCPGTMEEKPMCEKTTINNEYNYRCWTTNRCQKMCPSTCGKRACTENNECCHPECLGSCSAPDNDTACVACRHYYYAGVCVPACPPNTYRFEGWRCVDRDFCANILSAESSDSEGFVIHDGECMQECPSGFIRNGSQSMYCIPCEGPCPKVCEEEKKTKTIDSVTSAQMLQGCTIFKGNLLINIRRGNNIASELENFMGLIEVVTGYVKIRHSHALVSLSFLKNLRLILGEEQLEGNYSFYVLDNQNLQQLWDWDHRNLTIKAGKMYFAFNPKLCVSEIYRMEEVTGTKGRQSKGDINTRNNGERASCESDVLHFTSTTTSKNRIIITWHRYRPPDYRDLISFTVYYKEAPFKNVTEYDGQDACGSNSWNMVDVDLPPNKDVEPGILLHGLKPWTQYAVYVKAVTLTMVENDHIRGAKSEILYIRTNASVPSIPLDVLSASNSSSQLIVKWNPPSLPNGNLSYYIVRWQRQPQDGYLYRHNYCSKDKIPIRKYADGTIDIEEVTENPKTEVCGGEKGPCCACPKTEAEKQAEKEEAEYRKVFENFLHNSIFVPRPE
Chain of Insulin-like growth factor 1 receptor (Homo sapiens) (P08069 741-1367 limits assumed): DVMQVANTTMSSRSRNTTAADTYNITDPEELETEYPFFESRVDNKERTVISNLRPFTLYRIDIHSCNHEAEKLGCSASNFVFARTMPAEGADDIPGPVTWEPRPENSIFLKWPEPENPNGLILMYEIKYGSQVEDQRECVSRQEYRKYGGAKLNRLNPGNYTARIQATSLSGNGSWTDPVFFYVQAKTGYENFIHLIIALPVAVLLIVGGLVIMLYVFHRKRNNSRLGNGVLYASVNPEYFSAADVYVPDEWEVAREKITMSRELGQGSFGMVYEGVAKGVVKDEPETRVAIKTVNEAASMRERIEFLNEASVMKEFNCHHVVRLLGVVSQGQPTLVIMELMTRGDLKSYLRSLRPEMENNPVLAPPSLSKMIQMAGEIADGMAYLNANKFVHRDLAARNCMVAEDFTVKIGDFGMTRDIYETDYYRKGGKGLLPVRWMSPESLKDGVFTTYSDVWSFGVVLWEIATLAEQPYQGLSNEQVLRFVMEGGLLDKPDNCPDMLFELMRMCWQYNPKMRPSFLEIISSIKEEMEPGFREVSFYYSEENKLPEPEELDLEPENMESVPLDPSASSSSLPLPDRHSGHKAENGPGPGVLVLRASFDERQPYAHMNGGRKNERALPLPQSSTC

[5] = biological target: Insulin-like growth factor 1 receptor (Homo sapiens) (UniProt P08069); conditions: at 10 µM
[6] = biological target: Interleukin-1 receptor-associated kinase 1 (Homo sapiens) (UniProt P51617); conditions: at 1 µM
Chain of Interleukin-1 receptor-associated kinase 1 (Homo sapiens) (P51617 whole entry, looked up): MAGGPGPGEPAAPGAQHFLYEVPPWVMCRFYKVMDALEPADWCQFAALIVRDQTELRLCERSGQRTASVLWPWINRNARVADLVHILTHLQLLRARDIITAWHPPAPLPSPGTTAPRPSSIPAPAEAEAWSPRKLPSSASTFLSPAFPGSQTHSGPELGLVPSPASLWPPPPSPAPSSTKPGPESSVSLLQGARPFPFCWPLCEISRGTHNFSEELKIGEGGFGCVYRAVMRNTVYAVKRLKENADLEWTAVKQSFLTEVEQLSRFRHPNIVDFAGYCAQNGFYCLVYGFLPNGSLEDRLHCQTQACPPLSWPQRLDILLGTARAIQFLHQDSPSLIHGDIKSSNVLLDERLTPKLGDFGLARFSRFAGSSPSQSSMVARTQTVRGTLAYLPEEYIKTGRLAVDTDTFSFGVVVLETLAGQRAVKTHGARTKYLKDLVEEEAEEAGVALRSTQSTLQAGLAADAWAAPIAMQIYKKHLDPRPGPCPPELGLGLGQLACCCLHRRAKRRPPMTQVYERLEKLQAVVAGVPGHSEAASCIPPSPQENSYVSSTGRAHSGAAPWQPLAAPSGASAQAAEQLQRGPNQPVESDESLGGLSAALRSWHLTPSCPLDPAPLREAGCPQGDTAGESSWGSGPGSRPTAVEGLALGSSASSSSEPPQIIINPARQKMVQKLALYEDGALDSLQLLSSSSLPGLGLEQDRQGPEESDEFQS

[7] = biological target: Interleukin-1 receptor-associated kinase 1 (Homo sapiens) (UniProt P51617); conditions: at 10 µM
[8] = biological target: T3, Interleukin-1 receptor-associated kinase 4 (Homo sapiens) (UniProt Q9NWZ3); conditions: at 1 µM
T3 sequence (whole entry): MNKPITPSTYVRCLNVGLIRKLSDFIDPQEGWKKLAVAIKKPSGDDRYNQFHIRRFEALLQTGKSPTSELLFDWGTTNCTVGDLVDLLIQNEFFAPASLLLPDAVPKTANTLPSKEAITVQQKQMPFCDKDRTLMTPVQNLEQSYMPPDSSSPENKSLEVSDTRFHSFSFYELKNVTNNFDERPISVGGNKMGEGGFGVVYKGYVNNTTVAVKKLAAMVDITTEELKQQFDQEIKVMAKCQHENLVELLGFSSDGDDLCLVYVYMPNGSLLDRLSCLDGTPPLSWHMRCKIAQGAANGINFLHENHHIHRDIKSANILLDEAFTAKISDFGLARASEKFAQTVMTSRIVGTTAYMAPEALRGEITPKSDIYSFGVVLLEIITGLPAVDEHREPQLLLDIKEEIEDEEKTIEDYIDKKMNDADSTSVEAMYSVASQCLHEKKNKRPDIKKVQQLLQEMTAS

[9] = biological target: T3, Interleukin-1 receptor-associated kinase 4 (Homo sapiens); conditions: at 10 µM
[10] = biological target: Insulin receptor-related protein (Homo sapiens) (UniProt P14616); conditions: at 1 µM
Chain of Insulin receptor-related protein (Homo sapiens) (P14616 27-742 limits assumed): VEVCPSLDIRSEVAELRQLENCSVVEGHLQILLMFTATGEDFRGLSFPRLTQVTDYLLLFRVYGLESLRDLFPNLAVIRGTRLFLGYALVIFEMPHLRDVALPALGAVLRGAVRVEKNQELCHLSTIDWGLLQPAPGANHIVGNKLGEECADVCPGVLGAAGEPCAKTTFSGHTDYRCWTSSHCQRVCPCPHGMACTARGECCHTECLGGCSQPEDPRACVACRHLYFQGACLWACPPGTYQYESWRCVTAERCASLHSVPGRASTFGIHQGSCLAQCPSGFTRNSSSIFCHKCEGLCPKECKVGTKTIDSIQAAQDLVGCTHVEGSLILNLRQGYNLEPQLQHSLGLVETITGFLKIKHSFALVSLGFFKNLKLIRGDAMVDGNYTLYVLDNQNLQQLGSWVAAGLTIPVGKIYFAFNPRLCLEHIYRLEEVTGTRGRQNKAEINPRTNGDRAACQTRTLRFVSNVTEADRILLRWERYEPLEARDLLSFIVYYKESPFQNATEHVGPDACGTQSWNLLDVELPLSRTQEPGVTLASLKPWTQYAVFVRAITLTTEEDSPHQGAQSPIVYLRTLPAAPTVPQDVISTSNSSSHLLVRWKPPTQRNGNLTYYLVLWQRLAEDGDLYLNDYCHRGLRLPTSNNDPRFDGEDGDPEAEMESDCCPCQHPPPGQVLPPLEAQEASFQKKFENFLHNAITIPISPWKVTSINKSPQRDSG
Chain of Insulin receptor-related protein (Homo sapiens) (P14616 747-1297 limits assumed): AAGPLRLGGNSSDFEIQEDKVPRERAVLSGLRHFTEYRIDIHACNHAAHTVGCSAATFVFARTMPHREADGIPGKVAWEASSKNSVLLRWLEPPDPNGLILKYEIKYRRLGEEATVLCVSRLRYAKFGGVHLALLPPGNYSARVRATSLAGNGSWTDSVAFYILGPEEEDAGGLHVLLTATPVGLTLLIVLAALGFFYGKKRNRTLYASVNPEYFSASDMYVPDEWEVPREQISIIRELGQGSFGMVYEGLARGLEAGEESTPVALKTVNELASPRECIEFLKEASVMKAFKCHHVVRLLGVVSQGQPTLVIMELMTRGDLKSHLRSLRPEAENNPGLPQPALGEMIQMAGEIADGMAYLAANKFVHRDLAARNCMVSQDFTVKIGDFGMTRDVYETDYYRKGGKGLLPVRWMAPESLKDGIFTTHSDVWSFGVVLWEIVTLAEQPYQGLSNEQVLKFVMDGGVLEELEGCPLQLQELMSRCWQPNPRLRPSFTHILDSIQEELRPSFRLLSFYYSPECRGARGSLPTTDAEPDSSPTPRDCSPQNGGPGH

[11] = biological target: Insulin receptor-related protein (Homo sapiens) (UniProt P14616); conditions: at 10 µM
[12] = biological target: T4, Tyrosine-protein kinase ITK/TSK (Homo sapiens) (UniProt Q08881); conditions: at 1 µM
T4 sequence (whole entry): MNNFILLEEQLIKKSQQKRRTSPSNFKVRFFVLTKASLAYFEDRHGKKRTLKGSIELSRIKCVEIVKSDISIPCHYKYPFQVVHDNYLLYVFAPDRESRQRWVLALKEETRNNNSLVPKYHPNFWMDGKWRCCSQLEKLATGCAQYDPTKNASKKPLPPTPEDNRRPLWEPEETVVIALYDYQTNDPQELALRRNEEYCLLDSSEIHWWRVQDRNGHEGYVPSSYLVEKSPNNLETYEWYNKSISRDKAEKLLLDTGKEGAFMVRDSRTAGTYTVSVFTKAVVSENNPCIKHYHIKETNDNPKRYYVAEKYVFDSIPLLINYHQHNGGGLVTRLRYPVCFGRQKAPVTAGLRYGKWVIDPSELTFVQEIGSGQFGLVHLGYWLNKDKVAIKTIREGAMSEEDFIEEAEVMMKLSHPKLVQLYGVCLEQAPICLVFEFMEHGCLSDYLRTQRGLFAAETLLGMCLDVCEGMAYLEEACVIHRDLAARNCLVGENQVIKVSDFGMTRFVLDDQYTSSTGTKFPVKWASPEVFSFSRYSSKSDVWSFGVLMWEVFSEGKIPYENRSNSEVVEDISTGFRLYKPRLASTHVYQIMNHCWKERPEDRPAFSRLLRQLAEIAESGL

[13] = biological target: T5, Inhibitor of nuclear factor kappa-B kinase subunit alpha (Homo sapiens) (UniProt O15111); conditions: at 1 µM
T5 sequence (whole entry): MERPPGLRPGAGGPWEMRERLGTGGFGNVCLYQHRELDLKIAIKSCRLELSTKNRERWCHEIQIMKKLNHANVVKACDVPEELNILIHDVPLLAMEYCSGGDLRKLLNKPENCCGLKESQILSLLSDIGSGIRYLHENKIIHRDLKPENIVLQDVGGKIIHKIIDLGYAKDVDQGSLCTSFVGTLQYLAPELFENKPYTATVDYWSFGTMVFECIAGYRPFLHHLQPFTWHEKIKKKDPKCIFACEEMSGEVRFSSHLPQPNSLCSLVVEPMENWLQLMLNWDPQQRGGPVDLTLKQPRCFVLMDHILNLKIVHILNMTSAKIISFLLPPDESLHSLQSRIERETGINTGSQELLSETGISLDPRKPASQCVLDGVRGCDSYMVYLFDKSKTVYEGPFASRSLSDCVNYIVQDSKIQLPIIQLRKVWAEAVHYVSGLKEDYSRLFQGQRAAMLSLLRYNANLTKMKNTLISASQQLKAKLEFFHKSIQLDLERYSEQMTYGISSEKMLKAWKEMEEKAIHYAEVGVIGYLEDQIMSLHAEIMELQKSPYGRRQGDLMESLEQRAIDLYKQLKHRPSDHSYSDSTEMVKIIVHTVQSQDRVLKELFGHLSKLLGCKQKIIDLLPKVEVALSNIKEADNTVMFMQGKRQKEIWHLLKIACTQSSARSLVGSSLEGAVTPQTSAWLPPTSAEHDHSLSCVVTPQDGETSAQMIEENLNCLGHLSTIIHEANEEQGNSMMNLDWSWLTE

[14] = biological target: T5, Inhibitor of nuclear factor kappa-B kinase subunit alpha (Homo sapiens); conditions: at 10 µM
[15] = biological target: T6, Inhibitor of nuclear factor kappa-B kinase subunit beta (Homo sapiens) (UniProt O14920); conditions: at 10 µM
T6 sequence (whole entry): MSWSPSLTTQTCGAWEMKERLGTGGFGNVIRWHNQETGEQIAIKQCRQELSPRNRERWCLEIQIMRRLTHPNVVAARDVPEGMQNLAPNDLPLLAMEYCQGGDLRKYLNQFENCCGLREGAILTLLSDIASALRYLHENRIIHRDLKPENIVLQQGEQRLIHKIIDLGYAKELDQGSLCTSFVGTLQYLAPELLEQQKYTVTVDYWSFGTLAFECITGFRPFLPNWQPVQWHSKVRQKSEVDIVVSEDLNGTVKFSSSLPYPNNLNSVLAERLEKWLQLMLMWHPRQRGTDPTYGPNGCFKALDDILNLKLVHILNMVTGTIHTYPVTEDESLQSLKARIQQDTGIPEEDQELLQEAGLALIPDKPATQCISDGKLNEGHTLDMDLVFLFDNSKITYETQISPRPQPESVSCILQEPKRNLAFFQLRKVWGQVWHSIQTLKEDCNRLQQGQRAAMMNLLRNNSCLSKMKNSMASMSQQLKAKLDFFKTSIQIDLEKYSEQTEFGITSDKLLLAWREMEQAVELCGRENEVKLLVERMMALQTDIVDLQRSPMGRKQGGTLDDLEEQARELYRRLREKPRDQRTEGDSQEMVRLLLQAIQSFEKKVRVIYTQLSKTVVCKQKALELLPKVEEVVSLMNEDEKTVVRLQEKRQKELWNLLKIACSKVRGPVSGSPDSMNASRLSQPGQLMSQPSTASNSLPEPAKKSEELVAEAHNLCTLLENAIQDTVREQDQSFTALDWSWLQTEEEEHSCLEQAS

[16] = biological target: Insulin receptor (Homo sapiens) (UniProt P06213); conditions: at 1 µM
Chain of Insulin receptor (Homo sapiens) (P06213 28-758 limits assumed): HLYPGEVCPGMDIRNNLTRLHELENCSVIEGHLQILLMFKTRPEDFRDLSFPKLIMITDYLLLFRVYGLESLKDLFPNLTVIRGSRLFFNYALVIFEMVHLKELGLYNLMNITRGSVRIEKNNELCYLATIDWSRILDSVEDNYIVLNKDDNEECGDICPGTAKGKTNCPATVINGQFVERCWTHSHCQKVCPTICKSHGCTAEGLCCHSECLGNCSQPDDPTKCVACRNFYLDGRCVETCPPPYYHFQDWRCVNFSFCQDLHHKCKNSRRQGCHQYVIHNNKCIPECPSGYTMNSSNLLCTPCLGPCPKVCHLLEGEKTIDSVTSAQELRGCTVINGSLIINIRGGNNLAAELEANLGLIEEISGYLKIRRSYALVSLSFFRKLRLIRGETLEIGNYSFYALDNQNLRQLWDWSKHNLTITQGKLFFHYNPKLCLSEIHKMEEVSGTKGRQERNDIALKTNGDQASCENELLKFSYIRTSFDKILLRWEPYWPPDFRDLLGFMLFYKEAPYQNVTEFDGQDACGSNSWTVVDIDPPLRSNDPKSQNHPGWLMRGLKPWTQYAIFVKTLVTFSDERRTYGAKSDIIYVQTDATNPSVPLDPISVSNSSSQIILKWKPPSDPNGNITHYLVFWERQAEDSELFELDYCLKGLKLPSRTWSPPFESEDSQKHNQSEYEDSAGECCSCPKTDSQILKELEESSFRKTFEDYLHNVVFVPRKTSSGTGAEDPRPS
Chain of Insulin receptor (Homo sapiens) (P06213 763-1382 limits assumed): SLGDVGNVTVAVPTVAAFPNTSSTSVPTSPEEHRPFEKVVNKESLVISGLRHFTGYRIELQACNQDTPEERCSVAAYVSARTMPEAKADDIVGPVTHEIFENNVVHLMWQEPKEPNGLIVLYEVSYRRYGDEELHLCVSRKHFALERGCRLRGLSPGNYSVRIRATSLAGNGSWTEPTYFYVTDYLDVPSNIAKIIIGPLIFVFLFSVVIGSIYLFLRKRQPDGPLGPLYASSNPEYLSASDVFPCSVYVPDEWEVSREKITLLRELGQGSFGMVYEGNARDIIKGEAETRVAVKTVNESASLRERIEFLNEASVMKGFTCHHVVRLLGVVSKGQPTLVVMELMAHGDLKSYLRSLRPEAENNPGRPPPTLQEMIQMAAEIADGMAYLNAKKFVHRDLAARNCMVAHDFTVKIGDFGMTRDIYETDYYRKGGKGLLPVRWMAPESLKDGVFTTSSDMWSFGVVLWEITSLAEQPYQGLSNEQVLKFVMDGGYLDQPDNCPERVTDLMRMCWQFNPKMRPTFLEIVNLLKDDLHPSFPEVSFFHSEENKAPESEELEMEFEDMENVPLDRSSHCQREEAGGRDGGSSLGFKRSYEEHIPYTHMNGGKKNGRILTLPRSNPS

[17] = biological target: Insulin receptor (Homo sapiens) (UniProt P06213); conditions: at 10 µM
[18] = biological target: Insulin receptor (Homo sapiens) (UniProt P06213); conditions: at 1 µM; remark: listed apart in the source
[19] = biological target: Insulin receptor (Homo sapiens) (UniProt P06213); conditions: at 10 µM; remark: listed apart in the source
[20] = biological target: T6, Inhibitor of nuclear factor kappa-B kinase subunit beta (Homo sapiens); conditions: at 1 µM

Structure (SMILES) | residual activity [1] [%] | residual activity [2] [%] | residual activity [3] [%] | residual activity [4] [%] | residual activity [5] [%] | residual activity [6] [%] | residual activity [7] [%] | residual activity [8] [%] | residual activity [9] [%] | residual activity [10] [%] | residual activity [11] [%] | residual activity [12] [%] | residual activity [13] [%] | residual activity [14] [%] | residual activity [15] [%] | residual activity [16] [%] | residual activity [17] [%] | residual activity [18] [%] | residual activity [19] [%] | residual activity [20] [%]
NC(=O)Nc1sc(-c2ccc(F)cc2)cc1C(N)=O | 6 | 75 | 74 | 65 | 19 | 84 | 49 | 46 | 9 | 69 | 3 | 22 | – | – | – | – | – | – | – | –
Nc1ncnc2c1c(-c1ccc(Oc3ccccc3)cc1)cn2C1CCCC1 | 54 | 76 | 72 | 100 | 58 | 83 | 74 | 94 | – | 114 | 15 | 58 | 104 | 103 | 91 | 96 | 109 | 90 | 50 | –
COc1cc2ncnc(Nc3cccc(Cl)c3)c2cc1OC | 59 | 100 | 103 | 115 | – | 84 | 35 | 64 | 5 | 105 | 102 | 100 | – | – | – | 110 | – | – | – | –
CCCCc1c(-c2ccc(OC)cc2)[nH]c2nccnc12 | 59 | 84 | 73 | 61 | 51 | 62 | 81 | 79 | 65 | 100 | 88 | 82 | 87 | 87 | 101 | – | – | 66 | 75 | 109
CC(C)[C@H](CO)Nc1nc(Nc2cc(N)cc(Cl)c2)c2ncn(C(C)C)c2n1 | 43 | 98 | 91 | 75 | 17 | 94 | 49 | 39 | 7 | – | – | – | – | – | 88 | 90 | 50 | 55 | 6 | –
CCCCc1c(-c2ccc(O)cc2)[nH]c2nccnc12 | 35 | 91 | 46 | 65 | 66 | 52 | 53 | 71 | 26 | – | – | 93 | 90 | 81 | – | – | – | – | – | –
N#C/C(=C1/Nc2ccccc2S1)c1ccnc(NCCc2cccnc2)n1 | 40 | 96 | 69 | – | – | 80 | 70 | 80 | 31 | 132 | 63 | – | 113 | 71 | 83 | 127 | 137 | 98 | 83 | –
Nc1ncnc2[nH]nc(Nc3ccc(F)cc3)c12 | 58 | 107 | 74 | 109 | 112 | 93 | 101 | – | 58 | 124 | 106 | 103 | 105 | – | 108 | 141 | 103 | 97 | 90 | 115
O=C1C(Cl)=C(N2C(=O)CCC2=O)C(=O)c2ccccc21 | 60 | 100 | 90 | 90 | 101 | 85 | – | 75 | 83 | – | – | – | – | – | 92 | 100 | 87 | 89 | 93 | 116
Cn1sc(=O)n(Cc2ccccc2)c1=O | 55 | 77 | 72 | – | – | – | – | 74 | 76 | – | – | 97 | 91 | 93 | – | 93 | 82 | 96 | 93 | –
CCN1/C(=C/C(C)=O)Sc2ccc(OC)cc21 | 51 | – | – | – | – | – | – | – | – | – | – | – | – | – | – | – | – | – | – | –
COc1ccc(COc2ccc(Cc3cnc(N)nc3N)cc2OC)cc1 | 58 | 79 | 77 | – | – | 76 | 67 | – | – | 137 | 82 | 100 | – | – | – | – | – | – | – | 109
CN(C)S(=O)(=O)c1ccc2c(c1)/C(=C/c1cc3c([nH]1)CCCC3)C(=O)N2 | 60 | 88 | 91 | 93 | – | 9 | 0 | 19 | 17 | 85 | 77 | 23 | – | – | 63 | 93 | 88 | – | 95 | 100
